Inconclusive results are not listed. Activity calls are given as the source filed them. Calls come from the whole dose curve; as a rule, active = well fitted curve in the direction sought with a large enough effect; inconclusive = small, poorly fitted or top-dose-only effect, or another doubt; inactive = no such curve, though single readings can be large; an effect the other way counts as inactive or inconclusive. Starred links: 1 amine or outer side, 2 acyl side, 3 side chain; linkers in the order of their positions; H or OH if unused. Positions of bridges follow the written chain, without caps; N, C: chain ends. Non-standard residues stand in square brackets, D forms with d. Residues, ends and D or L forms follow the SMILES beside them. Chains are numbered I, II in the order given. *: point of attachment. Actinocin(9to1) = Cc1c2oc3c(C)ccc(C(=O)[*:1])c3nc-2c(C(=O)[*:2])c(N)c1=O; NMeV = CN[CH](C(=O)O)C(C)C; Nva = CCC[C@H](N)C(=O)O; Cbz = O=C(OCc1ccccc1)*; Sar = CNCC(=O)O

Assay [1] is described as follows: Quantitative High-Throughput drug screen in 47 multiple myeloma cell lines against the NCATS MIPE library collection: Karpas620_DSMZ cell viability assay (AID 1918959). Note: nearly all actives have a fitted effect of over 30% in size. Put shortly:
(§1)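 We plated 500 myeloma cells per well, pinned in MIPE 4.0 compounds, and incubated for 48 hours at 37C. ATP was then quantified with CellTiter-Glo, with DMSO and media-only wells defining 100% and 0%.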

The nature of assay [2]: Quantitative High-Throughput drug screen in 47 multiple myeloma cell lines against the NCATS MIPE library collection: KMM1_JCRB cell viability assay (AID 1918960). Note: nearly all actives have a fitted effect of over 30% in size. Put shortly: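 Viability screen: myeloma cells (500/well) incubated 48 h at 37 °C, humidified 5% CO2, with pinned library compounds; CellTiter-Glo added, luminescence read; DMSO wells set 100%, medium-only wells 0%.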

Assay [3] in a line: Quantitative High-Throughput drug screen in 47 multiple myeloma cell lines against the NCATS MIPE library collection: Karpas417_ECACC cell viability assay (AID 1918961). The following applies: Karpas417 myeloma viability, CellTiter-Glo ATP luminescence, 48 h; viability (% of DMSO): at 45.8 µM (top of the series). Summed up:
(§2)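 Viability readout: CellTiter-Glo luminescence following 5 min room-temperature incubation with reagent. Prior exposure: 48 h, 37C, humidified 5% CO2, 500 cells per well.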

Assay [4] is described as follows: Quantitative High-Throughput drug screen in 47 multiple myeloma cell lines against the NCATS MIPE library collection: KHM11_PLB cell viability assay (AID 1918962). Note: nearly all actives have a fitted effect of over 35% in size. Put shortly:
as §1

Assay [5] can be described thus: Quantitative High-Throughput drug screen in 47 multiple myeloma cell lines against the NCATS MIPE library collection: JIM3_ECACC cell viability assay (AID 1918963; note: nearly all actives have a fitted effect of over 35% in size). Put shortly:
as §1

Assay [6] in a line: Quantitative High-Throughput drug screen in 47 multiple myeloma cell lines against the NCATS MIPE library collection: JIM1_ECACC cell viability assay (AID 1918964). Put shortly: (§3)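 Myeloma cell lines, 500 cells per well, exposed to MIPE 4.0 library compounds for 48 h at 37C, 5% CO2. Viability from ATP by CellTiter-Glo luminescence; normalised to DMSO (100%) and media-only (0%) wells.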

Assay [7] is described as follows: Quantitative High-Throughput drug screen in 47 multiple myeloma cell lines against the NCATS MIPE library collection: H1112_PLB cell viability assay (AID 1918967; note: nearly all actives have a fitted effect of over 30% in size). Put shortly: as §3
Assay [8] can be described thus: Quantitative High-Throughput drug screen in 47 multiple myeloma cell lines against the NCATS MIPE library collection: Karpas25_ECACC cell viability assay (AID 1918968; note: nearly all actives have a fitted effect of over 35% in size). Put shortly: as §3
Assay [9] can be described thus: Quantitative High-Throughput drug screen in 47 multiple myeloma cell lines against the NCATS MIPE library collection: KMS27_JCRB cell viability assay (AID 1918970). Note: nearly all actives have a fitted effect of over 30% in size. Conditions: KMS27 myeloma cells, CellTiter-Glo ATP viability, 48 h; viability (% of DMSO): at 45.8 µM (top of the series). Put shortly: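 CellTiter-Glo luminescence after 48 h drug exposure at 37 °C; 500 cells/well, 1536-well format, pin-tool compound addition; DMSO = 100%, media-only = 0% viability.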

A short description of assay [10]: Quantitative High-Throughput drug screen in 47 multiple myeloma cell lines against the NCATS MIPE library collection: KMS12BM_JCRB cell viability assay (AID 1918971). Note: nearly all actives have a fitted effect of over 35% in size. Summed up:
(§4)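 Steps: seed 500 cells per well; pin-transfer MIPE 4.0 library; incubate 48 h at 37C, 5% CO2, humidified; add CellTiter-Glo, 5 min room temperature; read luminescence.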

Assay [11] in a line: Quantitative High-Throughput drug screen in 47 multiple myeloma cell lines against the NCATS MIPE library collection: KMS12PE_JCRB cell viability assay (AID 1918972). Note: nearly all actives have a fitted effect of over 30% in size. Summed up:
as §2

The nature of assay [12]: Quantitative High-Throughput drug screen in 47 multiple myeloma cell lines against the NCATS MIPE library collection: KMS20_JCRB cell viability assay (AID 1918973). Note: nearly all actives have a fitted effect of over 45% in size. Put shortly: as §3
Assay [13] is described as follows: Quantitative High-Throughput drug screen in 47 multiple myeloma cell lines against the NCATS MIPE library collection: KMS26_JCRB cell viability assay (AID 1918975). Note: nearly all actives have a fitted effect of over 45% in size. Put shortly:
as §4

A short description of assay [14]: Quantitative High-Throughput drug screen in 47 multiple myeloma cell lines against the NCATS MIPE library collection: MOLP8_DSMZ cell viability assay (AID 1918977). Note: nearly all actives have a fitted effect of over 45% in size. Put shortly:
(§5)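 Cells were exposed to library compounds for 48 hours, after which ATP was measured by CellTiter-Glo. Signal was taken as median relative luminescence units.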

Assay [15] is described as follows: Quantitative High-Throughput drug screen in 47 multiple myeloma cell lines against the NCATS MIPE library collection: NCIH929_DSMZ cell viability assay (AID 1918978). Note: nearly all actives have a fitted effect of over 35% in size. Put shortly: as §5
Assay [16] in a line: Quantitative High-Throughput drug screen in 47 multiple myeloma cell lines against the NCATS MIPE library collection: OCIMY1_PLB cell viability assay (AID 1918979). Note: nearly all actives have a fitted effect of over 35% in size. Summed up:
as §5

Assay [17] is described as follows: Quantitative High-Throughput drug screen in 47 multiple myeloma cell lines against the NCATS MIPE library collection: INA6_PLB cell viability assay (AID 1918965; note: nearly all actives have a fitted effect of over 55% in size). Summed up:
as §2

Assay [18] can be described thus: Quantitative High-Throughput drug screen in 47 multiple myeloma cell lines against the NCATS MIPE library collection: JJN3_DSMZ cell viability assay (AID 1918966; note: nearly all actives have a fitted effect of over 50% in size). Summed up: as §3
A short description of assay [19]: Quantitative High-Throughput drug screen in 47 multiple myeloma cell lines against the NCATS MIPE library collection: MMM1_PLB cell viability assay (AID 1918976). Note: nearly all actives have a fitted effect of over 35% in size. Put shortly:
as §5

Assay [20] can be described thus: Quantitative High-Throughput drug screen in 47 multiple myeloma cell lines against the NCATS MIPE library collection: KMS21BM_JCRB cell viability assay (AID 1918974). The following applies: ATP luminescence, 48 h; viability: at 45.8 µM (top of the series). Summed up:
as §3
Potency is the fitted concentration of half-maximal effect.

Regarding `CCC[C@@H](C=O)NC(=O)[C@H](CC(C)C)NC(=O)[C@H](CC(C)C)NC(=O)OCc1ccccc1` (Cbz-Leu-Leu-[Nva]-aldehyde), the Potency in assay [1] was 332 nM (active); in assay [2] it was 235 nM (active); in [3] it was 296 nM (active); in assay [4] it was 469 nM (active); in [5] it was 935 nM (active); in assay [6], 372 nM (active). Besides, the Potency in assay [7] was 418 nM (active); in assay [8], 296 nM (active); in assay [9] it was 332 nM (active); in [10], 1050 nM (active); in [11] it was 296 nM (active); in assay [12], 187 nM (active). The Potency in assay [13] is 1320 nM (active); in [14] it was 1180 nM (active); in assay [15] it was 296 nM (active); in [16] it was 743 nM (active).
As to `CCNC(=O)c1cc2c(-c3cc(OCCN4CCCC4)c(Cl)cc3Cl)nc(N)nc2s1`, the Potency is 1050 nM (active) in assay [1]; 590 nM (active) in assay [2]; 590 nM (active) in assay [3]; 590 nM (active) in assay [4]; 935 nM (active) in [5]; 469 nM (active) in assay [6]. Further, the Potency is 590 nM (active) in assay [17]; 2350 nM (active) in assay [18]; 6620 nM (active) in assay [7]; 833 nM (active) in assay [8]; 1180 nM (active) in assay [9]; 1480 nM (active) in [10]. The Potency in assay [11] is 418 nM (active); in assay [12] it was 1660 nM (active); in assay [13] it was 2350 nM (active); in assay [19], 2960 nM (active); in [14], 743 nM (active); in assay [15], 935 nM (active). Further, the Potency in assay [16] is 3320 nM (active).
On to `COc1cccc2c1C(=O)c1c(O)c3c(c(O)c1C2=O)C[C@@](O)(C(=O)CO)C[C@H]3O[C@H]1C[C@H](N)[C@H](O)[C@H](C)O1`, for which the Potency was 1050 nM (active) in assay [1]; 1870 nM (active) in assay [2]; 1320 nM (active) in assay [3]; 332 nM (active) in assay [4]; 332 nM (active) in [5]; 1050 nM (active) in [6]. Moreover, the Potency in assay [18] is 132 nM (active); in assay [7] it was 372 nM (active); in assay [8], 118 nM (active); in [9], 743 nM (active); in assay [10], 166 nM (active); in assay [12], 52.6 nM (active). Moreover, the Potency in assay [13] is 296 nM (active); in assay [19], 148 nM (active); in [14] it was 187 nM (active); in [15] it was 93.5 nM (active); in assay [16], 296 nM (active).
As for `Cc1cnc(Nc2ccc(N3CCN(C)CC3)cc2)nc1Nc1cccc(S(=O)(=O)NC(C)(C)C)c1`, the Potency in assay [1] is 3720 nM (active); in [2], 1660 nM (active); in assay [3], 372 nM (active); in assay [4] it was 1870 nM (active); in assay [5], 3720 nM (active); in assay [6], 662 nM (active). For the same molecule, the Potency in [17] was 418 nM (active); in [18], 2960 nM (active); in assay [7], 5900 nM (active); in [8], 1660 nM (active); in [10] it was 2640 nM (active); in [11], 1660 nM (active). In addition, the figures for the Potency in [14] and in assay [15] were 2090 nM (active) and 2350 nM (active), respectively.
For the molecule `CCc1cnn2c(NCc3ccc[n+]([O-])c3)cc(N3CCCC[C@@H]3CCO)nc12`, the Potency in assay [1] is 33.2 nM (active); in assay [2] it was 14.8 nM (active); in assay [3], 20.9 nM (active); in [4], 18.7 nM (active); in assay [5], 26.4 nM (active); in [6], 14.8 nM (active). For the same molecule, the Potency in assay [17] was 23.5 nM (active); in assay [7], 26.4 nM (active); in assay [8] it was 33.2 nM (active); in assay [9], 18.7 nM (active); in assay [10], 26.4 nM (active); in assay [11], 33.2 nM (active). In addition, the Potency is 13.2 nM (active) in [20]; 18.7 nM (active) in assay [13]; 29.6 nM (active) in assay [19]; 11.8 nM (active) in assay [14]; 23.5 nM (active) in [15]; 33.2 nM (active) in [16].
Regarding `N#Cc1cc(NC(=O)Nc2nnc(-c3ccncc3)s2)ccc1-c1cn[nH]c1`, the Potency result in [1], in assay [2], in [3], in assay [4], in assay [5] and in assay [6] was “inactive” each time. Also, the Potency entry in [17], in assay [7], in assay [8], in assay [9], in [13] and in assay [15] was “inactive” in each case. For the same molecule, in assay [16], the Potency result is “inactive”. Besides, in [19], the Potency is 3320 nM (active).
Take `Cc1c2oc3c(C)ccc(C(=O)NC4C(=O)NC(C(C)C)C(=O)N5CCCC5C(=O)N(C)CC(=O)N(C)C(C(C)C)C(=O)OC4C)c3nc-2c(C(=O)NC2C(=O)NC(C(C)C)C(=O)N3CCCC3C(=O)N(C)CC(=O)N(C)C(C(C)C)C(=O)OC2C)c(N)c1=O` (centres undefined) (I: TVP[Sar][NMeV] / II: TVP[Sar][NMeV]; ester I:1-I:C, II:1-II:C; linker I:N-II:N via Actinocin(9to1); configuration not given here): the Potency result in [1], in [2], in assay [3], in assay [4], in assay [5] and in assay [6] was “inactive” in each case. Also, the Potency result in assay [17], in assay [18], in [7], in [8], in assay [10] and in assay [11] was “inactive” each time. The Potency result in assay [13], in assay [19], in assay [14], in assay [15] and in assay [16] was “inactive” each time.
As to `COc1cc(O)c2c(c1)C1OC1C[C@H](O)[C@H](O)C(=O)C=CC[C@H](C)OC2=O` (some centres undefined), the Potency in assay [1] is 2640 nM (active); in assay [2] it was 4180 nM (active); in assay [3], 469 nM (active); in [4], 296 nM (active); in assay [5], 3720 nM (active); in [6], 2960 nM (active). In addition, the Potency in assay [17] is 2960 nM (active); in assay [7], 5260 nM (active); in assay [8], 3320 nM (active); in [10] it was 1480 nM (active); in assay [19] it was 18700 nM (active); in assay [14], 418 nM (active). Besides, the Potency in assay [15] was 1480 nM (active); in assay [16], 5260 nM (active).

Source of the values: PubChem BioAssay (NCATS).
